Measured values from PubChem BioAssay AID2283336 (EPA ToxCast).
Records with an inconclusive call do not appear. Active and inactive are the calls of the source. How the source made its calls: active means hit-call score of the fitted dose curve at least 0.9, where 1 is the maximum; inconclusive means response in the unintended direction; inactive means score below 0.9.

Target: Kcnn1 (gene 54261) (UniProt P70606)
Experiment: NVS_IC_rKCaCh: NovaScreen (NVS) Ion Channel Assay for Potassium Channel, Ca2+ Act., VI (KCaCh)
Procedure, shortened: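 Radioligand binding to rat forebrain membranes, cell-free, read 1 hour after dosing by filter-based scintillation counting. Compounds first run in duplicate at 25 uM, actives then in concentration series; loss of signal vs DMSO indicates displacement.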

Sequence of Kcnn1 (gene 54261) (P70606 whole entry, looked up): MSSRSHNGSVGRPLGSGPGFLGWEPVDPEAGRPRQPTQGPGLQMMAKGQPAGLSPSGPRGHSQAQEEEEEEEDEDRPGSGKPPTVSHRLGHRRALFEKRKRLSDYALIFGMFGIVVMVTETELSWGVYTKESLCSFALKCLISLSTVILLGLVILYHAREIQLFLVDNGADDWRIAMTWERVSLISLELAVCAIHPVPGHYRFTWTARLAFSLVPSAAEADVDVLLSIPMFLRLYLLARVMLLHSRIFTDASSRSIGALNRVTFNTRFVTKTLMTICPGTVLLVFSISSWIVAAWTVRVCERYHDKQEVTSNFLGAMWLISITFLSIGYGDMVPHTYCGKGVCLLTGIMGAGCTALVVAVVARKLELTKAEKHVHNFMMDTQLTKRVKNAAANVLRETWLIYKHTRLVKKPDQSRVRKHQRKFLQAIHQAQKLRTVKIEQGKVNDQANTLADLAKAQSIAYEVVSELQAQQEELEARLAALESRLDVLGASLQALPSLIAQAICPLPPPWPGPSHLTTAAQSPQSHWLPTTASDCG

## CN(C)c1ccc(C(=C2C=CC(=[N+](C)C)C=C2)c2ccc(N(C)C)cc2)cc1
  AC50: 16.5 µM (active)
